Measured values from PubChem BioAssay (EPA / NIEHS).
Results filed as inconclusive are left out. Active and inactive are the calls of the source. How the source made its calls, unless noted: active means hit-call score of the fitted dose curve at least 0.9, where 1 is the maximum; inactive means score below 0.9.

What was measured:
[1] = target: Oxysterols receptor LXR-alpha (Homo sapiens) (UniProt Q13133); test: ATG_LXRa_TRANS: Attagene TRANS-FACTORIAL HepG2 Assay for human Liver X Receptor alpha (LXRa) (AID 2282980; active means hit-call score of the fitted dose curve at least 0.9, where 1 is the maximum); conditions: HepG2 Attagene TRANS reporter, LXRa transactivation
Procedure, shortened: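 Transient HepG2 transfectants, 24 h dosing, RT-PCR/CE mRNA reporter quantitation; gain-of-signal vs DMSO.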

[2] = target: Oxysterols receptor LXR-beta (Homo sapiens) (UniProt P55055); test: ATG_LXRb_TRANS: Attagene TRANS-FACTORIAL HepG2 Assay for human Liver X Receptor beta (LXRb) (AID 2282981; active means hit-call score of the fitted dose curve at least 0.9, where 1 is the maximum); conditions: HepG2 Attagene TRANS GAL4-LXRb reporter, mRNA
Procedure, shortened: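 Cells: HepG2, transiently transfected with GAL4-UAS reporter units plus LXRb-Gal4 fusion. Treatment: 24 h. Detection: reporter mRNA by RT-PCR, 6-FAM labelling, HpaI digestion, capillary electrophoresis.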

[3] = target: Nuclear receptor subfamily 4 group A member 2 (Homo sapiens) (UniProt P43354); test: ATG_NURR1_TRANS: Attagene TRANS-FACTORIAL HepG2 Assay for human Nuclear Receptor Related Protein 1 (NURR1) (AID 2282985; active means hit-call score of the fitted dose curve at least 0.9, where 1 is the maximum); conditions: HepG2 Attagene TRANS reporter, mRNA readout
Procedure, shortened: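 Cells: HepG2, transiently transfected. Exposure: 24 h. Detection: fluorescence of labelled RT-PCR products separated by capillary electrophoresis; upward fit versus DMSO.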

[4] = target: Transcriptional activator Myb (Homo sapiens) (UniProt P10242); test: ATG_Myb_CIS: Attagene CIS-FACTORIAL HepG2 Assay for human Myeloblastosis (Myb) Proto-Oncogene Transcription Factor (AID 2282986); conditions: HepG2 Attagene CIS-FACTORIAL Myb reporter transcription; actives raise or lower the signal
Procedure, shortened: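 Endogenous transcription factor activity at a Myb-responsive cis element is reported in human liver HepG2 cells after 24 h chemical treatment. Reporter mRNA is detected by RT-PCR and capillary electrophoresis fluorescence, with DMSO as baseline.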

[5] = target: Nuclear respiratory factor 1 (Homo sapiens) (UniProt Q16656); test: ATG_NRF1_CIS: Attagene CIS-FACTORIAL HepG2 Assay for human Nuclear Respiratory Factor 1 (NRF1) Orphan Gene (AID 2282987); conditions: HepG2 NRF1 cis-element reporter, Attagene multiplex; actives raise or lower the signal
Procedure, shortened: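 Human hepatoma HepG2 cells carrying transfected promoter-regulated reporter units were incubated with test chemicals for 24 h. Reporter transcripts were measured by RT-PCR plus capillary electrophoresis, and endpoints derived by bidirectional fitting with DMSO as baseline.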

[6] = ATG_NFI_CIS: Attagene CIS-FACTORIAL HepG2 Assay for human Nuclear Factor I (NFI) (AID 2282989); conditions: HepG2 cis-regulatory reporter, NFI response element transcription; actives raise or lower the signal
Procedure, shortened: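 HepG2, transient MRTU, 24 h exposure; RNA→cDNA→PCR→FAM label→HpaI→CE fluorescence. Bidirectional fit, DMSO = baseline.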

[7] = target: Myc proto-oncogene protein (Homo sapiens) (UniProt P01106); test: ATG_Myc_CIS: Attagene CIS-FACTORIAL HepG2 Assay for human Myelocytomatosis (Myc) Proto-Oncogene Transcription Factor (AID 2282990); conditions: HepG2, Attagene cis-reporter transcription factor activity; actives raise or lower the signal
Procedure, shortened: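 HepG2, transient MRTU transfection (cis promoters, endogenous TFs); 24 h dosing; TriZol RNA → oligo(dT) RT → PCR → 6-FAM primer extension → HpaI cut → CE. Bidirectional fit vs DMSO.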

[8] = ATG_NF_kB_CIS: Attagene CIS-FACTORIAL HepG2 Assay for human Nuclear Factor Kappa B (NF-kB) (AID 2282991); conditions: HepG2 Attagene cis-factorial NF-kB reporter mRNA; actives raise or lower the signal
Procedure, shortened: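 Multiplexed cis-reporter assay in transiently transfected HepG2. 24 h treatment; RNA isolated, RT-PCR, labelled fragments resolved by CE. DMSO baseline.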

[9] = ATG_NRF2_ARE_CIS: Attagene CIS-FACTORIAL HepG2 Assay for human Nuclear Factor Erythroid 2 Related Factor 2 (NFR2) response to Antioxidant Response Elements (ARE) (AID 2282992); conditions: HepG2 Attagene ARE/NRF2 reporter, transcription factor activity; actives raise or lower the signal;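 on AC50: reporter mRNA level measured by RT-PCR and capillary electrophoresis fluorescence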
Procedure, shortened: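 Cis-factorial assay: transfected HepG2 reporter library, 24 h dosing, mRNA readout via RT-PCR/CE; DMSO-referenced bidirectional analysis.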

[10] = ATG_Oct_MLP_CIS: Attagene CIS-FACTORIAL HepG2 Assay for human Octamer-Binding Transcription Factor (Oct) (AID 2282993); conditions: HepG2 Attagene cis-factorial Oct reporter, mRNA; actives raise or lower the signal
Procedure, shortened: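 Multiplexed cis-reporter assay in human liver HepG2 cells, 24 h incubation. Reporter RNA amplified and labelled, then resolved by capillary electrophoresis; DMSO serves as negative control and baseline.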

[11] = target: Cellular tumor antigen p53 (Homo sapiens) (UniProt P04637); test: ATG_p53_CIS: Attagene CIS-FACTORIAL HepG2 Assay for human p53 Transcription Factor (AID 2282994); conditions: HepG2 p53 cis-element reporter, Attagene mRNA; actives raise or lower the signal
Procedure, shortened: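 Using HepG2 hepatoma cells carrying cis-acting multiplexed reporters, mRNA induction is detected after a 24 h exposure. Gain- and loss-of-signal responses are fitted relative to DMSO-treated cells.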

[12] = target: Hepatocyte nuclear factor 4-alpha (Homo sapiens) (UniProt P41235); test: ATG_HNF4a_TRANS: Attagene TRANS-FACTORIAL HepG2 Assay for human Hepatocyte Nuclear Factor 4 alpha (HNF4a) (AID 2282982; active means hit-call score of the fitted dose curve at least 0.9, where 1 is the maximum); conditions: HepG2 HNF4a transactivation reporter, mRNA readout
Procedure, shortened: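 Transfected HepG2 reporter cells are dosed for 24 h; reporter RNA is reverse-transcribed, amplified, fluorescently labelled and HpaI-digested before CE sizing. Positive-direction fit against DMSO.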

[13] = ATG_M_06_TRANS: Attagene TRANS-FACTORIAL HepG2 Assay for M06 Transcription Factor (Internal Marker) (AID 2282983; active means hit-call score of the fitted dose curve at least 0.9, where 1 is the maximum;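 further: reporter transcript level by RT-PCR then capillary electrophoresis fluorescence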); conditions: HepG2 Attagene TRANS M06 internal marker reporter
Procedure, shortened: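 Measured by capillary electrophoresis of fluorescently labelled RT-PCR products, this endpoint reflects reporter mRNA in HepG2 cells harbouring exogenous NR-GAL4 reporter constructs after 24 h exposure, with DMSO as baseline.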

[14] = ATG_M_32_TRANS: Attagene TRANS-FACTORIAL HepG2 Assay for M32 Transcription Factor (Internal Marker) (AID 2282984; active means hit-call score of the fitted dose curve at least 0.9, where 1 is the maximum;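 further: transcript level of a background control reporter unit measured by RT-PCR and capillary electrophoresis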); conditions: HepG2 Attagene TRANS M32 internal marker reporter
Procedure, shortened: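 Using transiently transfected HepG2 cells exposed to test chemicals for 24 h, reporter transcripts are converted to labelled cDNA fragments and quantified by capillary electrophoresis. DMSO defines the activity baseline.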

[15] = target: Bile acid receptor (Homo sapiens) (UniProt Q96RI1); test: ATG_FXR_TRANS: Attagene TRANS-FACTORIAL HepG2 Assay for Farnesoid X Receptor (FXR) (AID 2282979; active means hit-call score of the fitted dose curve at least 0.9, where 1 is the maximum;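 further: hits raise reporter mRNA above DMSO so AC50 marks FXR activation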); conditions: HepG2 Attagene TRANS FXR-GAL4 reporter transcription
Procedure, shortened: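 Chimeric FXR-GAL4 activity in transiently transfected human HepG2 liver cells is scored as induction of reporter mRNA after 24 h of dosing. Detection uses RT-PCR with fluorescent labelling and capillary electrophoresis, with DMSO serving as baseline.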

[16] = BSK_3C_TissueFactor: BioMAP Diversity Plus: 3C Assay for Tissue Factor Biomarker Activity (AID 2282997); conditions: BioMAP 3C HUVEC, tissue factor biomarker readout; actives raise or lower the signal
Procedure, shortened: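 Values derive from bidirectional curve fitting against DMSO of Tissue Factor ELISA signals, taken 24 h after dosing primary human umbilical vein endothelial cells.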

[17] = BSK_3C_uPAR: BioMAP Diversity Plus: 3C Assay for Urokinase-type plasminogen activator receptor (uPAR) Biomarker Activity (AID 2282998); conditions: BioMAP 3C HUVEC, uPAR biomarker ELISA; actives raise or lower the signal
Procedure, shortened: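 Dose primary human umbilical vein endothelial cells, incubate 24 h, measure cell-surface uPAR by ELISA, then fit the signal in both directions against the DMSO negative control.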

[18] = BSK_3C_VCAM1: BioMAP Diversity Plus: 3C Assay for Vascular cell adhesion molecule 1 (VCAM1) Biomarker Activity (AID 2282999); conditions: BioMAP 3C HUVEC, VCAM1 ELISA, cytokine-stimulated; actives raise or lower the signal
Procedure, shortened: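 Endothelial cells from human umbilical vein are treated with test chemical. At 24 h, VCAM-1 is measured by ELISA, and responses in either direction are fitted relative to DMSO.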

Measured: AC50

Chain of Nuclear receptor subfamily 4 group A member 2 (Homo sapiens) (P43354 whole entry, looked up): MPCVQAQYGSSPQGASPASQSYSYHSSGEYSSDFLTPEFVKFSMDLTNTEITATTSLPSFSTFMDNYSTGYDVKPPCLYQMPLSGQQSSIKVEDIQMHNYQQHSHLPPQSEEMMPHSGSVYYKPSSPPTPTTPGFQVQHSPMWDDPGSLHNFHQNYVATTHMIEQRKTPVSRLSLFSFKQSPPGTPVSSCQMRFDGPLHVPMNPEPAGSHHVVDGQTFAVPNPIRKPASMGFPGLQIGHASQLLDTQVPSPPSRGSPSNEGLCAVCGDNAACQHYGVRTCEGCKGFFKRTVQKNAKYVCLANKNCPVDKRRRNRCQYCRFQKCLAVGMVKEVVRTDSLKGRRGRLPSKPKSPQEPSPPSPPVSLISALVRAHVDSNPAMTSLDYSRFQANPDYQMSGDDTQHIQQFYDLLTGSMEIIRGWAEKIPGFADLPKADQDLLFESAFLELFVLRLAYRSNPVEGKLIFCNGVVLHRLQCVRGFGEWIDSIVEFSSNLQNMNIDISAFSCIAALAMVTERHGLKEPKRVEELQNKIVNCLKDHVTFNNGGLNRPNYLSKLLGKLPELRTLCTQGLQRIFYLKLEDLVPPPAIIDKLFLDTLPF
Chain of Oxysterols receptor LXR-beta (Homo sapiens) (P55055 whole entry, looked up, the tested form may be a part): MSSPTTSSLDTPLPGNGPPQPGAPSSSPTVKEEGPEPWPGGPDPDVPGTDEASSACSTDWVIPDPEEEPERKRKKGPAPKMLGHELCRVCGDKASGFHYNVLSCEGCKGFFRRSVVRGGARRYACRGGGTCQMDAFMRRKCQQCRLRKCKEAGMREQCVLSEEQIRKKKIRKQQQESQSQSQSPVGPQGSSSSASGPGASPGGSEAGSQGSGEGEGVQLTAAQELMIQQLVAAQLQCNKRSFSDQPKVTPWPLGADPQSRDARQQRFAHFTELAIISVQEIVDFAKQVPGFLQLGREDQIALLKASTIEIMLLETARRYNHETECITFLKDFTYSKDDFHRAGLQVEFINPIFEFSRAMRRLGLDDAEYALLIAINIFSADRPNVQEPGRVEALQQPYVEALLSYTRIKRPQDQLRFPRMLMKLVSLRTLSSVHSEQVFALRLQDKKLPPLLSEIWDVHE
Chain of Hepatocyte nuclear factor 4-alpha (Homo sapiens) (P41235 whole entry, looked up): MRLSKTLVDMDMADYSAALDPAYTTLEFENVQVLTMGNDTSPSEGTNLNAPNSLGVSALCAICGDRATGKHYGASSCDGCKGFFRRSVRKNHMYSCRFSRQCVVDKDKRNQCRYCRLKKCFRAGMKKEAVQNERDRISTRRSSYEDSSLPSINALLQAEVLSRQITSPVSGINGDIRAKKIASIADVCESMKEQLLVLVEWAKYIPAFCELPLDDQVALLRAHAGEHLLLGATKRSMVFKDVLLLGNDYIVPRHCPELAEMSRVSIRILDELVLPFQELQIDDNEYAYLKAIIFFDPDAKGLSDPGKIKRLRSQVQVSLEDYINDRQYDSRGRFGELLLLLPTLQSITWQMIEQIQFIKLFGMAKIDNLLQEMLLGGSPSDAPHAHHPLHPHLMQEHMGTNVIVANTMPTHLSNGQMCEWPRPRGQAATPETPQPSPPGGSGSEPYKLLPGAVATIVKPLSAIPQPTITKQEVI
Chain of Bile acid receptor (Homo sapiens) (Q96RI1 whole entry, looked up, the tested form may be a part): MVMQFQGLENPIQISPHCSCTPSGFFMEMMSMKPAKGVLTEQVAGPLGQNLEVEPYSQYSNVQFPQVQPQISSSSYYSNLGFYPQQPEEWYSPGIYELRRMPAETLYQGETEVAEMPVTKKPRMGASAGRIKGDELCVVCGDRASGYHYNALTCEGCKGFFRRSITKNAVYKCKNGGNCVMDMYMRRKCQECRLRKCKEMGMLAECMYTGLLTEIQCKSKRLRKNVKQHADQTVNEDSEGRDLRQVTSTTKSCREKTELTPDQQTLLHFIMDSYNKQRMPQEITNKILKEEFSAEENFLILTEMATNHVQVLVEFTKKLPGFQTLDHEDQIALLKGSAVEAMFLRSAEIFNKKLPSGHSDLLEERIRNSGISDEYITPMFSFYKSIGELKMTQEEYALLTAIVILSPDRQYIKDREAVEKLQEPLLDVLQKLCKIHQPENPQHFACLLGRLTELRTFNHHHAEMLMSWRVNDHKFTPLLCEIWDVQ
Chain of Cellular tumor antigen p53 (Homo sapiens) (P04637 whole entry, looked up): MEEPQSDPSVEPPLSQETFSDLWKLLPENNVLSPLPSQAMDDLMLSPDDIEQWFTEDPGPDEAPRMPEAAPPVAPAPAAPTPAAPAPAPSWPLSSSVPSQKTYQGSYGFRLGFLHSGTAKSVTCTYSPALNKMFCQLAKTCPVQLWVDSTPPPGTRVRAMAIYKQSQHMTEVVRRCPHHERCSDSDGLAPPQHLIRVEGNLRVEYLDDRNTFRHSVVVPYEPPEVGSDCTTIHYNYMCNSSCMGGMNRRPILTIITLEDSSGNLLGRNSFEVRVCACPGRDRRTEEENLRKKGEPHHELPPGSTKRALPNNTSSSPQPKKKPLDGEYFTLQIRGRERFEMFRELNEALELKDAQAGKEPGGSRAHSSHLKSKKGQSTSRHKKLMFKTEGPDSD
Chain of Oxysterols receptor LXR-alpha (Homo sapiens) (Q13133 whole entry, looked up): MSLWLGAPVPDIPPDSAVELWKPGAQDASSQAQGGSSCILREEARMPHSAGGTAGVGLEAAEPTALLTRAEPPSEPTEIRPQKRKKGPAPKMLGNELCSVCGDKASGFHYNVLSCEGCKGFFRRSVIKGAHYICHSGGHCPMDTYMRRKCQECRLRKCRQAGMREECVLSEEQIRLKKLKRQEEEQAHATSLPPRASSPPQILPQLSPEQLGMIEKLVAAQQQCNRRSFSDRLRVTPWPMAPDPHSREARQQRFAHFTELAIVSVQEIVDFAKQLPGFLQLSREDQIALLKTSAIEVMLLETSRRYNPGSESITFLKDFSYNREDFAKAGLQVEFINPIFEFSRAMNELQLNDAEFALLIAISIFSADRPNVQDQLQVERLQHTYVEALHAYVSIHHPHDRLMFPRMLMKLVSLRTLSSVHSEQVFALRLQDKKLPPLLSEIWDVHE
Chain of Transcriptional activator Myb (Homo sapiens) (P10242 whole entry, looked up): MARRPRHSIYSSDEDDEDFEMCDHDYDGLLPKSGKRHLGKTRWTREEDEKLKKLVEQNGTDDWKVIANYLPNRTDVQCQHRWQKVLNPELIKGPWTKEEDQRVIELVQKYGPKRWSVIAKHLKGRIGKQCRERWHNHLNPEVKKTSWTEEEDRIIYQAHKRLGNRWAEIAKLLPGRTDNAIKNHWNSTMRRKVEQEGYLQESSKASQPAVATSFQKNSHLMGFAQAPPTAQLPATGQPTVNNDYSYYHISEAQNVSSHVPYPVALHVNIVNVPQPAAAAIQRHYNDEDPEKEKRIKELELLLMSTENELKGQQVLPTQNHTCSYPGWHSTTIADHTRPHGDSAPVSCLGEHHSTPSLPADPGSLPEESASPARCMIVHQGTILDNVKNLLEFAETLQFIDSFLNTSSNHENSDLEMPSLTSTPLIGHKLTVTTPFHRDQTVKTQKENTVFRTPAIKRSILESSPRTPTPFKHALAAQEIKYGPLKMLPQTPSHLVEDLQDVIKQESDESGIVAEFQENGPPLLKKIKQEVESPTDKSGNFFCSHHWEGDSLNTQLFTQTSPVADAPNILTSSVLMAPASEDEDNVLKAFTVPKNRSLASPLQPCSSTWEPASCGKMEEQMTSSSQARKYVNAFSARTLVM
Chain of Nuclear respiratory factor 1 (Homo sapiens) (Q16656 whole entry, looked up): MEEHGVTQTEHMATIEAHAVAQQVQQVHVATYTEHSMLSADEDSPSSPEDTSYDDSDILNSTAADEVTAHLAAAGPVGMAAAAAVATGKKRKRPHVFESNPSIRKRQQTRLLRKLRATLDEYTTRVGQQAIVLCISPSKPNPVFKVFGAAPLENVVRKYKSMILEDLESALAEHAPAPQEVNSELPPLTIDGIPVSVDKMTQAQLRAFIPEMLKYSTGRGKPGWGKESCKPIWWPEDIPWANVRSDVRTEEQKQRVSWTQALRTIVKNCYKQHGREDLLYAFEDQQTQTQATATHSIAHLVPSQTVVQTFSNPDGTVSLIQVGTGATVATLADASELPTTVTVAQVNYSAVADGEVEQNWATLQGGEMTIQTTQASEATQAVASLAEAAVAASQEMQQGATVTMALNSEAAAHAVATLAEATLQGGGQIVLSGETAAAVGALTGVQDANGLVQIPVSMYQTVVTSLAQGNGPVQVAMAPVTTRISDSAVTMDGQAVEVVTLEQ
Chain of Myc proto-oncogene protein (Homo sapiens) (P01106 whole entry, looked up): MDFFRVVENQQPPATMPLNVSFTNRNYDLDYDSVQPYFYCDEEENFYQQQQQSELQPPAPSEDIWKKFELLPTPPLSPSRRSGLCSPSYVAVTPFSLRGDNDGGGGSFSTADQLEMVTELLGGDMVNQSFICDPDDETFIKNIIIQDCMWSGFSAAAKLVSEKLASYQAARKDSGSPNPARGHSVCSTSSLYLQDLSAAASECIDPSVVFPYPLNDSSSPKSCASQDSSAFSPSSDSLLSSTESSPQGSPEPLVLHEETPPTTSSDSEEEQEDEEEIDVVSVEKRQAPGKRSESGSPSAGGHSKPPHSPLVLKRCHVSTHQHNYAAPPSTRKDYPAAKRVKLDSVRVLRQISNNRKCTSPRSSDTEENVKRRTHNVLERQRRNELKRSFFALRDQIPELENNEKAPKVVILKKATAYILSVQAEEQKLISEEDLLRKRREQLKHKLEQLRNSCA

CC(C)COC(=O)CC(C(=O)OCC(C)C)S(=O)(=O)O (stereo unspecified)
not listed: [12] | [13] | [14] | [15] | [16] | [17] | [18]
inactive: all other assays above

COc1cc(O)c(C(=O)c2ccccc2)cc1S(=O)(=O)O
inactive: [1] | [12] | [13] | [3] | [5] | [6] | [7] | [8] | [9] | [10]

COC(=O)C=Cc1ccccc1
inactive: [1] | [2] | [13] | [4] | [5] | [6] | [7] | [9] | [10]

CCOC(=O)c1ccc(C)cc1
not listed: [14] | [15] | [16] | [17] | [18]
inactive: all other assays above

O=C(O[C@@H]1Cc2c(O)cc(O)cc2O[C@@H]1c1cc(O)c(O)c(O)c1)c1cc(O)c(O)c(O)c1
not listed: [12] | [15] | [16] | [17] | [18]
inactive: all other assays above

CC(C)=NNC(N)=S
not listed: [1] | [2] | [12] | [14] | [16] | [17] | [18]
inactive: all other assays above

CCCCCCOc1ccc(N)cc1
active: [5] 100 µM | [9] 100 µM
inactive: [15] | [13] | [6] | [7] | [8] | [11]

CC(c1cc(C(C)(C)C)cc(C(C)(C)C)c1O)c1cc(C(C)(C)C)cc(C(C)(C)C)c1O
active: [15] 3.42 µM | [16] 0.464 µM
not listed: [1] | [2] | [12] | [14]
inactive: all other assays above

Cc1ccc2c(c1)CCCN2
not listed: [2] | [11] | [15] | [16] | [17] | [18]
inactive: all other assays above

C=C(C)C1CC=C(C)CC1 (stereo unspecified)
not listed: [8] | [12] | [14] | [15] | [16] | [17] | [18]
inactive: all other assays above

CC=C(C)C=CC=C(C)C
active: [9] 26.8 µM | [16] 20 µM | [18] 18.6 µM
not listed: [2] | [14] | [15]
inactive: all other assays above

O=S(=O)(O)c1ccc(N=Nc2c(O)ccc3ccccc23)cc1
active: [9] 34.1 µM
inactive: [1] | [2] | [12] | [3] | [5] | [6] | [7] | [11]
